Most compounds without a hit are left out; they make up all but 2.9% or so of the library.
APOBEC3A inh: human APOBEC3A DNA deaminase inhibition; 330,000 tested, 0.41% active; inhibition, % at 20 µM; recombinant A3A, FAM/TAMRA ssDNA deamination fluorescence; P31941;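 active means at least 40% inhibition at 20 µM here, with at most 30% in a related deaminase screen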;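 further: plate controls were A3A with DMSO for no effect and wells lacking A3A enzyme for full effect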
Cardio protect: myocardial damage modulation in H9c2 cells | H9c2 cardiomyocytes, H2O2 injury protection, ATPLite, 2 h | protection from H2O2 cell death, % at 20 µM | 360,000 tested, 0.63% active;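 active means compounds giving at least 50% protection of heart cells from peroxide-induced death in the single-dose screen, raw or plate-pattern-corrected value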;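 further: 0% = DMSO wells with peroxide and 100% = DMSO wells without peroxide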
APOBEC3G inh: blocks human APOBEC3G single-stranded DNA deamination. Q9HC16. recombinant A3G, ssDNA deamination FAM/TAMRA fluorescence. inhibition, % at 20 µM. 330,000 tested, 0.28% active. AID 493012;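 active means inhibition of at least 40% at 20 µM, with no more than 30% in the related APOBEC3A deaminase screen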;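 further: plate controls were DMSO wells with A3G for no effect and wells lacking A3G enzyme for full effect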
Target sequence (Q9HC16 whole entry, looked up): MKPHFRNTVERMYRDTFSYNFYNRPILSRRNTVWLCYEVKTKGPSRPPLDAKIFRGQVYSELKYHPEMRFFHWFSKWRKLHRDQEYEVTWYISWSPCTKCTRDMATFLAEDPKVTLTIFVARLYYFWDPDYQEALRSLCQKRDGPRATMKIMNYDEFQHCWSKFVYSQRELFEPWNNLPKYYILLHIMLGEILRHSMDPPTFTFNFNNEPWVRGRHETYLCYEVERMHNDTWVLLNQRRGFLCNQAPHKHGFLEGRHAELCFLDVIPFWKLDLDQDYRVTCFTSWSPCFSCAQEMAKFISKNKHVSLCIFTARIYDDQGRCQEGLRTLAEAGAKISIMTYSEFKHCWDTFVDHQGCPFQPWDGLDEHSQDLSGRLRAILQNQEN
TAG inh: inhibitors of triacylglycerol accumulation. H9c2 cells, Nile Red lipid (TAG) fluorescence; cells loaded with 200 µM oleic acid. inhibition, % at 12.5 µM. 230,000 tested, 0.66% active;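 active means pattern-corrected inhibition of lipid staining of at least 50% with the nuclear-stain viability signal not falling by more than 50%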;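 further: 0% = DMSO wells and 100% = triacsin C control wells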
PfGluPho inh: PfG6PD (Plasmodium falciparum) enzyme inhibition | PfGluPho enzyme, NADPH resazurin-diaphorase fluorescence | inhibition, % at 20 µM | 350,000 tested, 0.78% active | AID 504690;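 active means inhibition reaching at least a set limit at 20 µM in the primary screen, cut at about 59% in these data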;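 further: 0% = DMSO wells with substrate and 100% = DMSO wells lacking glucose-6-phosphate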
NadD inh: inhibitors of Staphylococcus aureus NadD | purified NadD enzyme, colorimetric absorbance read-out | inhibition, % at 20 µM | 360,000 tested, 0.78% active | AID 602399; in the data active means inhibition above about 26%
Numbers without * were called inactive.

For COC(=O)Nc1nc2ccc(C(=O)c3cccs3)cc2[nH]1 the results were APOBEC3A inh 3, Cardio protect -5, APOBEC3G inh 0, TAG inh 45, PfGluPho inh 4 and NadD inh 0.
CCOCCCNC(=O)c1ccc2nc(-c3ccc(OC)c(OC)c3)c(-c3ccc(OC)c(OC)c3)nc2c1 was read as APOBEC3A inh -5, Cardio protect 50*, APOBEC3G inh -9, PfGluPho inh 17 and NadD inh 3.
`CCc1ccc(S(=O)(=O)/N=C2/C=C(Sc3ncn[nH]3)C(=O)c3ccccc32)cc1` gave Cardio protect -21, PfGluPho inh 107* and NadD inh 71*.
Screening COc1ccc(Cl)cc1NC(=O)CN(C)C(=O)CCc1nc2ccccc2c(=O)[nH]1 returned APOBEC3A inh -2, Cardio protect 73*, APOBEC3G inh -3, TAG inh 16, PfGluPho inh 15 and NadD inh -2.
`CC1CCN(C(=O)c2ccc3c(c2NCCO)C(=O)c2ccccc2C3=O)CC1` gave APOBEC3A inh 2, Cardio protect 29, APOBEC3G inh 3, TAG inh 118*, PfGluPho inh -18 and NadD inh -1.
`COc1ccc(-c2cc3nc(-c4ccccc4)cc(N4CCN(C(C)=O)CC4)n3n2)cc1` gave Cardio protect 80*, TAG inh 31, PfGluPho inh 17 and NadD inh -4.
Screening Cc1cc(C)n(CCC(=O)N/N=C/c2ccc(O)cc2O)n1 returned APOBEC3A inh -4, Cardio protect 55*, APOBEC3G inh -7, PfGluPho inh -18 and NadD inh -2.
CN1CCN(C(=O)CCN2C(=O)/C(=C\c3ccc(Cl)cc3)SC2=S)CC1 was read as APOBEC3A inh 2, Cardio protect 0, APOBEC3G inh 1, PfGluPho inh 10 and NadD inh -6.
Screening Oc1ccc(/C=N/N(c2ccccc2)c2ccccc2)cc1O returned APOBEC3A inh 6, Cardio protect 36, APOBEC3G inh 6, TAG inh 17, PfGluPho inh 39 and NadD inh 11.
For CC(C)(C)c1cc[n+](C2=C([O-])c3ccccc3C(=O)/C2=N\S(=O)(=O)c2cccs2)cc1 the results were APOBEC3A inh -3, Cardio protect -16, APOBEC3G inh -9, TAG inh 64*, PfGluPho inh 44 and NadD inh 3.
`CCOC(=O)C1=C(c2ccccc2)N=c2s/c(=C\c3cccc(O)c3)c(=O)n2C1c1cccs1` (stereo not drawn) gave APOBEC3A inh -4, Cardio protect -15, APOBEC3G inh -10, PfGluPho inh 15 and NadD inh 29.
Screening COc1cccc(/C=N/NC(=O)CSc2nnc(C)n2-c2ccccc2)c1O returned APOBEC3A inh -5, Cardio protect 80*, APOBEC3G inh -3, TAG inh -3, PfGluPho inh -38 and NadD inh 0.
Screening CCOc1cc(CNCc2ccccc2)ccc1OCc1ccc(Cl)cc1 returned APOBEC3A inh -3, Cardio protect -23, APOBEC3G inh -7, PfGluPho inh 19 and NadD inh -1.
O=C(c1cc(S(=O)(=O)N2CCN(c3ccccc3)CC2)ccc1Cl)N1CCCCCCC1 was read as APOBEC3A inh -4, Cardio protect -12, APOBEC3G inh -11, TAG inh -23, PfGluPho inh -13 and NadD inh 2.
CSc1ncnc2c1ncn2CCCN(C)Cc1ccco1 was read as Cardio protect 11, TAG inh 17, PfGluPho inh 9 and NadD inh -6.
COc1cc2c(cc1OC)CN(CC(=O)Nc1ccccc1C#N)CC2 was read as APOBEC3A inh 0, Cardio protect 74*, APOBEC3G inh -8, TAG inh 18, PfGluPho inh 3 and NadD inh 4.
For CC(C)CNc1nnnc2c1sc1nc(N3CCOCC3)c3c(c12)CC(C)(C)SC3 the results were APOBEC3A inh -19, Cardio protect 25, APOBEC3G inh -4, TAG inh 35, PfGluPho inh 17 and NadD inh 21.
Screening Cc1cc(C(=O)N2CCCC(C)(C(=O)NS(=O)(=O)C3CC3)C2)n(C(C)(C)C)n1 (stereo not drawn) returned Cardio protect 10, TAG inh 4 and NadD inh 4.

Screens from PubChem.
